Source: PubChem BioAssay (several laboratories)
Wnt bcat act: activators of Wnt/beta-catenin signaling | Wnt/beta-catenin reporter cell assay, activator, plate reader | activation, % at 9.35 µM | hit rate 1.2% among 300,000 | AID 743398; in the data active = activation above about 30%, passing the limit was not always enough; inconclusive = no clear call, values can overlap the other calls;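 also: 0% = neutral control wells and 100% = positive control wells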
A3G deaminase: APOBEC3G (human) deaminase inhibition; Q9HC16; recombinant A3G, ssDNA deamination FAM/TAMRA fluorescence; inhibition, % at 20 µM; hit rate 0.28% among 330,000;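 active = inhibition of at least 40% at 20 µM, with no more than 30% in the related APOBEC3A deaminase screen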;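 also: plate controls were DMSO wells with A3G for no effect and wells lacking A3G enzyme for full effect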
MITF TRPM1 HTS: MITF TRPM1 promoter activation in melanoma cells; AID 588334; hit rate 0.75% among 300,000; SK-MEL-5 TRPM1-promoter luciferase, 24 h; % of positive control, neutral wells = 0; activation, % at 12.5 µM;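 active = mean activation of at least 80% with every replicate also reaching 80%; inconclusive = mean reaches 80% but some replicate falls short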;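 also: 0% = neutral control wells and 100% = parthenolide positive control wells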
A3A deaminase: human APOBEC3A DNA deaminase inhibition | inhibition, % at 20 µM | P31941 | recombinant A3A, FAM/TAMRA ssDNA deamination fluorescence | AID 493011 | hit rate 0.41% among 330,000;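 active = at least 40% inhibition at 20 µM here, with at most 30% in a related deaminase screen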;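 also: plate controls were A3A with DMSO for no effect and wells lacking A3A enzyme for full effect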
Target sequence (P31941 whole entry, looked up): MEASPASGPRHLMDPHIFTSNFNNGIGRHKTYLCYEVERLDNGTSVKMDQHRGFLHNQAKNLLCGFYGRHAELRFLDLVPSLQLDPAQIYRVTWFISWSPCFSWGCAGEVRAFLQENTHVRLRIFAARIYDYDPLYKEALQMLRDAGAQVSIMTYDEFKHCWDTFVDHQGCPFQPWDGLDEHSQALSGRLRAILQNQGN
esBAF inh: inhibitors of esBAF chromatin remodeling in mouse ES cells; hit rate 2% among 350,000; reporter increase, % at 12.5 µM; Bmi1-luciferase knock-in reporter, 24 h; 100% = twice the neutral-well signal; AID 602393; in the data active = activation above about 40%; inconclusive = no clear call, values can overlap the other calls;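 also: 0% = median of the plate's neutral control wells and 100% = double that signal; a rise in the Bmi1 reporter signal indicates esBAF inhibition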
PHOSPHO1 inh: PHOSPHO1 (human) inhibition | Q8TCT1 | recombinant PHOSPHO1, absorbance phosphatase assay | inhibition, % at 13.3 µM | hit rate 1.1% among 290,000 | AID 1565; in the data active = inhibition above about 60%
Target sequence (Q8TCT1 whole entry, looked up): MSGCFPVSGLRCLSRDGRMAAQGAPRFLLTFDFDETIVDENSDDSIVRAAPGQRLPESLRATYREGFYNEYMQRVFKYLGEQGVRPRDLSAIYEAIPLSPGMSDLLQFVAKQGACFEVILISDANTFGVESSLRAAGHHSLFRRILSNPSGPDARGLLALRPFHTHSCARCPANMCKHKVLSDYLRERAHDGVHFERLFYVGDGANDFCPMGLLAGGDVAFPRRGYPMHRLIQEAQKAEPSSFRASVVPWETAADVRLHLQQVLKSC
* marks the source's active call; other numbers are inactive results; ? = inconclusive; / = no result shown. Only some compounds are listed: those with a hit (about 3.6% of all), similar ones and a draw of the others.

SMILES | Wnt bcat act | A3G deaminase | MITF TRPM1 HTS | A3A deaminase | esBAF inh | PHOSPHO1 inh
COC(=O)C[C@H]1C[C@@H]2c3cc(NC(=O)c4ccc5c(c4)OCO5)ccc3O[C@@H]2[C@@H](CO)O1 | / | / | / | / | 1 | /
CCNC(=O)C[C@@H]1CC[C@H]2[C@@H](COC[C@H](O)CN2C(=O)Nc2cccc(OC)c2)O1 | / | / | / | / | 2 | /
FC(F)(F)c1cc(Oc2ccc(Cl)cc2)nc(-c2ccccn2)n1 | -1 | -2 | 3 | 0 | -4 | 73*
CN1c2ccc(-c3cccc(C#N)c3)cc2[C@H]2[C@H](CCN2C(=O)NC2CCCCC2)[C@@H]1CO | / | / | / | / | 1 | /
Cc1ccc(S(=O)(=O)Nc2ccc3c(c2)C(=O)N([C@H](C)CO)C[C@@H](C)[C@@H](CN(C)Cc2ccc(C(=O)O)cc2)OCCCC[C@H](C)O3)cc1 | / | / | / | / | 6 | /
Cc1ccc(-c2cnc3c(c2)C(=O)N([C@@H](C)CO)C[C@H](C)[C@H](CN(C)C(=O)c2cccc(F)c2)O3)cc1 | / | / | / | / | -9 | /
CC(C)Sc1nc(SCC(=O)O)c2c3c(sc2n1)COC(C)(C)C3 | 23 | -4 | 23 | 2 | / | 84*
COc1ccc(S(=O)(=O)Nc2ccc3c(c2)CC(=O)N([C@H](C)CO)C[C@H](C)[C@@H](CN(C)C(=O)Nc2ccc(F)cc2)O3)cc1 | / | / | / | / | 3 | /
O=C(Nc1ccsc1C(=O)O)c1ccc(Cl)cc1 | 15 | -10 | 15 | -5 | 61* | 44
Cc1ccc(NC(=S)NC(=O)c2ccc(Br)o2)c(C)c1 | 9 | -8 | 88* | -2 | / | 32
CNC(=O)/C(C#N)=C/c1ccc(-c2ccc(Cl)cc2)o1 | 7 | 10 | 26 | 3 | 80* | 1
CC1CCN(C(=O)COC(=O)c2cc(Cl)c3c(c2)OCO3)CC1 | 32* | -1 | 64 | 5 | 31 | /
Cc1ccc(OCc2ccc(Br)cc2)c([N+](=O)[O-])n1 | 61* | -15 | / | 23 | / | 15
CSc1ncccc1C(=O)OCC(=O)c1ccc(Cl)s1 | -1 | / | / | / | 7 | /
CCn1cnc2c(Nc3cccc(Cl)c3)nc(C#N)nc21 | 46* | -1 | 112* | 4 | 69* | /
O=[N+]([O-])c1cccc(/C=N/n2cnnc2)c1O | / | -6 | -14 | 4 | -6 | 11
CCC(=O)Nc1ccc2c(c1)C(=O)N(C)[C@H]1CC[C@@H](CC(=O)NCc3ccc(OC)cc3)O[C@H]1CO2 | / | / | / | / | -2 | /
[O-]/C(=C(\C(=S)Nc1cccc2ccccc12)[n+]1ccccc1)c1ccc2c(c1)OCCO2 | / | -6 | / | -4 | -43 | 85*
O=C(CCCOC(=O)c1ccc(O)cc1)c1ccccc1 | -3 | -7 | 24 | -2 | 43* | /
Nc1nc2c(-c3ccc(Br)cc3)nnn2c2ccccc12 | 43* | -8 | 40 | -1 | 16 | 23
COc1ccc(S(=O)(=O)Nc2ccc3c(c2)C(=O)N([C@H](C)CO)C[C@@H](C)[C@@H](CN(C)Cc2ccc4c(c2)OCO4)OCCCC[C@@H](C)O3)cc1 | / | / | / | / | -7 | /
COC(=O)C[C@H]1CC[C@@H]2[C@@H](COc3ccc(NC(=O)c4ccccc4F)cc3C(=O)N2C)O1 | / | / | / | / | 1 | /
Cc1ccccc1-c1cnn(-c2cccc([N+](=O)[O-])c2)c1N | 2 | -6 | 39 | -5 | 34 | 8
C[C@H]1CN([C@@H](C)CO)S(=O)(=O)c2ccc(C3=CCCCC3)cc2O[C@H]1CN(C)C(=O)Cc1ccccc1 | / | / | / | / | 7 | /
CCCC(=O)c1ccc(N2CCCCCC2)c(F)c1 | 3 | -1 | / | -5 | 52* | -4
SMILES | Wnt bcat act | A3G deaminase | MITF TRPM1 HTS | A3A deaminase | esBAF inh | PHOSPHO1 inh
O=C(CCN1CCCCC1)N[C@H]1C=C[C@H](CC(=O)N2CCC(Cc3ccccc3)CC2)O[C@@H]1CO | / | / | / | / | 5 | /
Cc1noc(C)c1NC(=O)Nc1ccc2c(c1)CC(=O)N([C@H](C)CO)C[C@H](C)[C@H](CN(C)Cc1ccc(Oc3ccccc3)cc1)O2 | / | / | / | / | 1 | /
COc1ccc2c(=O)c(-c3nc(C)cs3)coc2c1 | / | -2 | -8 | -1 | / | 20
Cc1ccc(S(=O)(=O)Nc2ccc3c(c2)C(=O)N([C@H](C)CO)C[C@H](C)[C@@H](CN(C)C(=O)c2ccncc2)OCCCC[C@@H](C)O3)cc1 | / | / | / | / | -2 | /
O=C(C[C@@H]1CC[C@H]2[C@@H](COC[C@H](O)CN2CCc2ccccc2)O1)NCc1ccccc1 | / | / | / | / | 3 | /
CN1C(=O)c2cc(NC(=O)Nc3ccc(Cl)cc3)ccc2OC[C@@H]2O[C@@H](CC(=O)O)CC[C@@H]21 | / | / | / | / | 3 | /
